Assay [1] can be described thus: Nuclear factor erythroid 2-related factor 2/antioxidant responsive element (Nrf2/ARE) small molecule agonists: qHTS cell viability counter screen in human keratinocytes (AID 1919968; active = well fitted curve in the direction sought with a large enough effect in the repeat runs; an effect the other way counts as inactive or inconclusive; also: nearly all actives have a fitted effect of over 55% in size; also: potency is read from the fitted curve at half-maximal effect). Put shortly: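 Cytotoxicity was multiplexed with the Nrf2/ARE luciferase assay in the same wells. Stably transfected HaCaT keratinocytes were treated with test compounds for 23 h at 37 C. Cell viability was then measured by CellTiter-Fluor fluorescence.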
A general note: qHTS replaces the single test concentration by a dilution series.

The target of assay [2] is KiSS-1 receptor (Homo sapiens) (UniProt Q969F8). The assay is described as follows: Human kisspeptin (KISS1R) small molecule agonists, calcium flux assay in KISS1R-HEK293 cells (AID 1920064; active = well fitted curve in the direction sought with a large enough effect in the repeat runs; an effect the other way counts as inactive or inconclusive). Put shortly: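 Agonist activity is monitored as intracellular calcium rise in engineered HEK293 cells carrying human KISS1R. Cells are dye-loaded for 1 h at 37 C before compound addition, and fluorescence is recorded for 3 min.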
KiSS-1 receptor (Homo sapiens), sequence (Q969F8 whole entry, looked up): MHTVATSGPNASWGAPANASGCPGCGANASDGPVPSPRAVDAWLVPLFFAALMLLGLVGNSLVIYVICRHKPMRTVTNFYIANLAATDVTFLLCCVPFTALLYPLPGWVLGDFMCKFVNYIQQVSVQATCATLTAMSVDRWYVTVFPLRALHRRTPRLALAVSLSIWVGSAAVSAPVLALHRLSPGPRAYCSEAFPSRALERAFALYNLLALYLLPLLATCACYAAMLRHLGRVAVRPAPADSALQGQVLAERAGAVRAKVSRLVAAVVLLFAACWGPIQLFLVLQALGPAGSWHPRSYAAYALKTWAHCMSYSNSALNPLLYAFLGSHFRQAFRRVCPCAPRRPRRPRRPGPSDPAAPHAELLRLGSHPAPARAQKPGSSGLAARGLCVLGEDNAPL
A general note: Calcium assays in cells follow changes in intracellular calcium, usually with a dye or a luminescent sensor.

A short description of assay [3]: G protein-coupled receptor (GPCR) small molecule agonists, calcium flux assay: HEK293 wild type cell line counter screen (AID 1920065). The method, boiled down:
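Seed cells, incubate 18 h (37 C, 5% CO2); add calcium dye, 1 h at 37 C; pin-transfer compounds, ATP control or DMSO; read fluorescence 480/540 nm each second for 3 min.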

The nature of assay [4]: p53 small molecule agonists, cell-based qHTS assay with human liver microsomes (AID 1963577). The method, boiled down:
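Fluorescence of the beta-lactamase reporter in p53RE-bla cells, detected with LiveBLAzer substrate (2 h, room temperature, dark), served as the read-out after 16 h compound exposure at 37 C with human liver microsomes and NADPH, each 0.5 mg/mL final.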

The nature of assay [5]: p53 small molecule agonists, cell-based qHTS assay with rat liver microsomes (AID 1963578). Put shortly: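 Cells carrying a p53 response element–beta-lactamase reporter were plated and rested 5 h, then dosed with compound in DMSO plus rat liver microsomes and NADPH, each at 0.5 mg/mL final. After 16 h at 37 C, LiveBLAzer substrate was added for 2 h.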
The nature of assay [6]: p53 small molecule agonists, cell-based qHTS assay with human liver microsomes: qHTS cell viability counter screen (AID 1963579). Also: nearly all actives have a fitted effect of over 45% in size. The method, boiled down:
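Cytotoxicity counter screen: p53RE-bla, 4,000 cells/well; 5 h settle, 37 C/5% CO2; cpd + HLM 0.5 mg/mL + NADPH 0.5 mg/mL (final); 16 h, 37 C; CellTiter-Glo, 30 min RT, luminescence.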

Assay [7] can be described thus: p53 small molecule agonists, cell-based qHTS assay with rat liver microsomes: qHTS cell viability counter screen (AID 1963580). Also: nearly all actives have a fitted effect of over 45% in size. The method, boiled down:
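Cytotoxicity counter screen: intracellular ATP measured by CellTiter-Glo luminescence in the same wells as the beta-lactamase reporter read, on HCT-116 p53RE-bla cells exposed 16 h at 37 C to compounds with rat liver microsomes and NADPH, each 0.5 mg/mL final.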

A short description of assay [8]: p53 small molecule agonists, cell-based qHTS assay: qHTS cell viability counter screen (AID 1963581). Also: nearly all actives have a fitted effect of over 45% in size. Put shortly: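 Viability was counter-screened in parallel with the p53 agonist reporter by measuring intracellular ATP luminescence in the same HCT-116 p53RE-bla wells after 16 h compound treatment at 37 C.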
Assay [9] addresses 5-hydroxytryptamine receptor 2A (Homo sapiens) (UniProt P28223). As to the kind of experiment: 5-hydroxytryptamine receptor 2A (HTR2A) small molecule antagonists, cell-based qHTS assay (AID 1963586). Also: nearly all actives have a fitted effect of over 45% in size. The method, boiled down:
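CHO cells stably expressing human HTR2A were plated for 18 h at 37 C, then loaded with calcium dye for 1 h. Compounds were preincubated 5 min at room temperature before DOI (4 nM solution) was added. Kinetic fluorescence was read for 3 min.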

For assay [10] the target is unchanged. As to the kind of experiment: 5-hydroxytryptamine receptor 2A (HTR2A) small molecule agonists, cell-based qHTS assay (AID 1963587). Also: nearly all actives have a fitted effect of over 30% in size. Also: potency is read from the fitted curve at half-maximal effect. The method, boiled down: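 CHO cells stably expressing human HTR2A, plated 18 h, loaded with calcium dye 1 h at 37 C. Agonist mode: compounds added and intracellular calcium fluorescence recorded kinetically for 2 min at 1 sec intervals.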

The target of assay [11] is Muscarinic acetylcholine receptor M1 (Homo sapiens) (UniProt P11229). The assay is described as follows: Cholinergic receptor muscarinic 1 (CHRM1) small molecule antagonists, cell-based qHTS assay (AID 1963588). Also: nearly all actives have a fitted effect of over 40% in size. The method, boiled down:
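Compounds were tested at 15 concentrations in three independent runs. Dye-loaded CHRM1-CHO cells were exposed 5 min at room temperature before stimulation by acetylcholine added at 50nM. Intracellular calcium was read kinetically on FDSS for 3 min.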

Assay [12] has as its target Beta-2 adrenergic receptor (Homo sapiens) (UniProt P07550). As to the kind of experiment: Adrenergic beta2 receptor (ADRB2) small molecule agonists, cell-based qHTS assay (AID 1963593).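 Also: CHO cells stably overexpressing human ADRB2.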 The method, boiled down:
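CHO cells stably over-expressing ADRB2 were plated overnight at 37C, then dosed with compounds plus a stimulation mix containing 100uM IBMX and 25uM Ro-20-1724 for 0.5hr at room temperature. cAMP was measured by HTRF competition, 1hr.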

Assay [13] can be described thus: p53 small molecule agonists, cell-based qHTS assay (AID 1963582; active = well fitted activation curve with a large enough effect in the signal ratio in the repeat runs, not every such curve was filed as active; the % refers to the signal ratio). The method, boiled down:
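Cells carrying a p53-responsive bla reporter are treated with test compounds for 16 h at 37 C; beta-lactamase activity is then detected with LiveBLAzer B/G FRET substrate after 2 h at room temperature.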

Assay [14] concerns the target Muscarinic acetylcholine receptor M1 (Homo sapiens) (UniProt P11229). The assay is described as follows: Cholinergic receptor muscarinic 1 (CHRM1) small molecule agonists, cell-based qHTS assay (AID 1963589). Also: nearly all actives have a fitted effect of over 35% in size. The method, boiled down:
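Cells were plated and incubated 18 h at 37 C/5% CO2, loaded with calcium dye for 1 h at 37 C, then treated with compounds in DMSO. Fluorescence was recorded kinetically at 1 sec intervals.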

Assay [15] concerns the target Beta-2 adrenergic receptor (Homo sapiens) (UniProt P07550). As to the kind of experiment: Adrenergic beta2 receptor (ADRB2) small molecule antagonists, cell-based qHTS assay (AID 1963592). Also: series mostly up to about 92 µM; nearly all actives have a fitted effect of over 50% in size. The method, boiled down: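 Assay format: CHO-ADRB2 cells, 18-20hr seeding at 37C/5% CO2, then compound plus 1nM isoproterenol agonist mix for 0.5hr RT. Homogeneous time-resolved fluorescence cAMP detection after 1hr, expressed as 665/615 nm ratio.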

The target of assay [16] is D(2) dopamine receptor (Homo sapiens) (UniProt P14416). As to the kind of experiment: Dopamine D2 receptor (DRD2) small molecule agonists, cell-based qHTS assay (AID 1963594). Also: nearly all actives have a fitted effect of over 35% in size. Also: potency is read from the fitted curve at half-maximal effect. The method, boiled down:
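HEK293 cells stably expressing human DRD2, pre-treated with PDE inhibitor Ro20-1724 (0.1 mM final) and compound 10 min at room temperature, then stimulated with NKH477 (200nM […]) for 30 min. cAMP read by HTRF (665/620 nm).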

Assay [17] has the same target. As to the kind of experiment: Dopamine D2 receptor (DRD2) small molecule antagonists, cell-based qHTS assay (AID 1963595; active = well fitted inhibition curve with a large enough effect in the signal ratio in the repeat runs, with a control signal flat; the % refers to the signal ratio). Put shortly: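 DRD2-HEK293; 0.1 mM Ro20-1724; cpd 10 min RT; NKH477 200 nM + quinpirole 12 nM, 30 min RT; HTRF cAMP (cAMP-d2/anti-cAMP cryptate), 665/620 nm ratio after 1 h.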
The nature of assay [18]: cAMP Responsive Elements (CRE) small molecule agonists, cell-based qHTS assay (AID 1963590). Put shortly:
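Cells carrying a CRE-driven beta-lactamase reporter (HEK 293T) are seeded, incubated overnight (18 h), and treated with test compounds for 3 h at 37 C; reporter activity is then detected with a FRET substrate after 2 h at room temperature.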

Assay [19] can be described thus: cAMP Responsive Elements (CRE) small molecule antagonists, cell-based qHTS assay (AID 1963591; active = well fitted inhibition curve with a large enough effect in the signal ratio in the repeat runs, not every such curve was filed as active; the % refers to the signal ratio). The method, boiled down:
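Cells (CRE-bla HEK 293T, DMEM with 10% dialyzed FBS and 25 mM HEPES) are seeded and incubated 18 h. Compounds are added with NKH477 agonist at 0.25 uM final for 3 h, then FRET substrate for 2 h.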

Results filed as inconclusive are left out. Active and inactive are the calls of the source. Unless noted, calls follow the shape of the full dose curve.

5-hydroxytryptamine receptor 2A (Homo sapiens), sequence (P28223 whole entry, looked up): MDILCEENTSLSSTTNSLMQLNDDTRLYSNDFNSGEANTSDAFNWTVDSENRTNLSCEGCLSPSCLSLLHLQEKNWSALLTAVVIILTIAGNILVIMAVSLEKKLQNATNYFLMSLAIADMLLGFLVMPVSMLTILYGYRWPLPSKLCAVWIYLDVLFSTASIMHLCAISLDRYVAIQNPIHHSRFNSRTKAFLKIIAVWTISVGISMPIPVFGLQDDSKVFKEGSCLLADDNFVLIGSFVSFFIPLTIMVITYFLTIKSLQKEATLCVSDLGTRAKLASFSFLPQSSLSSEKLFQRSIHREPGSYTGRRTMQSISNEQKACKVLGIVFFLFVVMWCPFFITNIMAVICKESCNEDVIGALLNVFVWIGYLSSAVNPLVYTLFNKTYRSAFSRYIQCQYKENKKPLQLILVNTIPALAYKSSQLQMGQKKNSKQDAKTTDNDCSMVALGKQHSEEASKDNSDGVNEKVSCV
Beta-2 adrenergic receptor (Homo sapiens), sequence (P07550 whole entry, looked up): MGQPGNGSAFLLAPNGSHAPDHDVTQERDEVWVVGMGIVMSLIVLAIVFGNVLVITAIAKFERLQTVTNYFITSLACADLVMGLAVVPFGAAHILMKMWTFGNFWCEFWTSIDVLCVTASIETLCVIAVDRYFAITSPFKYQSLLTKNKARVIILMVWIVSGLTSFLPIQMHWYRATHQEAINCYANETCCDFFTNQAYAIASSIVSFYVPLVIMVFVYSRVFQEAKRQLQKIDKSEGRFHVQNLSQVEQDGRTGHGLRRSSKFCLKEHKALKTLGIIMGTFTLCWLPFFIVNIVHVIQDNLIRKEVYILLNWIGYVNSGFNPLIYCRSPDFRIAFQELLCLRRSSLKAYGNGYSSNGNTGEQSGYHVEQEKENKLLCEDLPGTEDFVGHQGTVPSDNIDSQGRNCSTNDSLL
D(2) dopamine receptor (Homo sapiens), sequence (P14416 whole entry, looked up): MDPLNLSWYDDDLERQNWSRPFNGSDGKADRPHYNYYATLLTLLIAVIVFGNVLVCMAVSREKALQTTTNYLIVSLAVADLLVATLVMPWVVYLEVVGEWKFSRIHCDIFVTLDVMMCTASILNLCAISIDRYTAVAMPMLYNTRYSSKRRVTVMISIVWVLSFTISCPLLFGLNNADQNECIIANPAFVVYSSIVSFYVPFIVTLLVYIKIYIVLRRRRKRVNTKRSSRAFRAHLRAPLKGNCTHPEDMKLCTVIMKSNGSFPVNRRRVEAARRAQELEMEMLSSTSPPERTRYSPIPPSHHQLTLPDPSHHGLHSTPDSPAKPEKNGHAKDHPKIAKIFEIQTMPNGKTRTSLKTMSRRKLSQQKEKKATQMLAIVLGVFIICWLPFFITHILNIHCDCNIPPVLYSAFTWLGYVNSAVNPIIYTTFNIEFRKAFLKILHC
Muscarinic acetylcholine receptor M1 (Homo sapiens), sequence (P11229 whole entry, looked up): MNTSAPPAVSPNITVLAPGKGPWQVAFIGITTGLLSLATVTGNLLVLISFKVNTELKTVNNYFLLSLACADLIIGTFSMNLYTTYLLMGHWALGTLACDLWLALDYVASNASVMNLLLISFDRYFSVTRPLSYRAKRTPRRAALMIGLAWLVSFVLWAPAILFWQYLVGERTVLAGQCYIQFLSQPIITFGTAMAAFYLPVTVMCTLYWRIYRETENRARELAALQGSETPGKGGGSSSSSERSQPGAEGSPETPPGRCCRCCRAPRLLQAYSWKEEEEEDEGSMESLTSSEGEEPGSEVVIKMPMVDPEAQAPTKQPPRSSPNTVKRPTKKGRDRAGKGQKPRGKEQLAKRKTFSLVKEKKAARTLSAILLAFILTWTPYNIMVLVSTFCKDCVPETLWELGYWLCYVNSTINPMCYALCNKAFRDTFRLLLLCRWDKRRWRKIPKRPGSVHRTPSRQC

With `CC(C(=O)O)c1ccc2c(c1)[nH]c1ccc(Cl)cc12` (centres undefined), the Potency entry in assay [1], in assay [2], in assay [3], in [4], in assay [5] and in assay [6] was “inactive” each time. The Potency result in [7], in assay [8], in assay [9], in assay [10], in [11] and in [12] was “inactive” each time.
In the case of `O=C(O)c1ccc(-n2nc(-c3ccccc3O)nc2-c2ccccc2O)cc1`, the Potency result in [1], in assay [2], in assay [3], in [6], in assay [7] and in assay [8] was “inactive” in each case. Further, the Potency entry in assay [13], in assay [9], in assay [10], in [11], in assay [14] and in [15] was “inactive” each time. Further, in [17], the Potency entry was “inactive”. Besides, the Potency in [16] is 11.2 µM (active).
Consider `Cc1cc(O)c2c(O)c3c(O)cccc3cc2c1`, for which the Potency entry in assay [1], in assay [2], in [3], in assay [5], in assay [6] and in assay [8] was “inactive” each time. For the same compound, the Potency entry in assay [10], in assay [11], in [14], in assay [16] and in [17] was “inactive” throughout.
Take `Oc1ccc(Cc2ccccc2)cc1`: the Potency entry in assay [1], in assay [2], in [3], in [4], in assay [5] and in assay [7] was “inactive” in each case. The Potency result in assay [8], in [13], in [11], in assay [12], in assay [16] and in assay [17] was “inactive” in each case.
On to `NCc1cccc(C2CCN(C(=O)c3ccc(C#Cc4ccccc4F)o3)CC2)c1`, for which the Potency is 54.5 µM (active) in assay [1] and 21.9 µM (active) in assay [10]. Further, the Potency entry in assay [2], in assay [3], in assay [5], in assay [6] and in assay [14] was “inactive” throughout.
For `CC(Oc1c(Cl)cccc1Cl)C1=NCCN1` (centres undefined), the Potency result in assay [1], in assay [2], in [3], in assay [4], in assay [5] and in [6] was “inactive” throughout. Also, the Potency entry in [7], in assay [8], in assay [13], in assay [9], in assay [11] and in assay [14] was “inactive” in each case. For the same compound, the Potency result in assay [18], in assay [19], in assay [15], in [16] and in assay [17] was “inactive” each time.
With `Cc1ccccn1`, the Potency entry in assay [1], in assay [2], in assay [3], in assay [4], in [5] and in assay [7] was “inactive” throughout. In addition, the Potency entry in [8], in assay [13], in assay [9], in assay [10], in [14] and in [18] was “inactive” each time. For the same compound, the Potency result in [15], in assay [12], in assay [16] and in assay [17] was “inactive” in each case.

These data come from PubChem BioAssay (Tox21).
